Assay outcomes from PubChem.
Sampled rows, rich in hits. Any-hit rate of the full collection: about 6.6%.
GDH-TPI counter = inhibits GDH-TPI coupling enzymes, artifact for Mtb FBA screen. GDH-TPI coupled enzyme counterscreen, NADH absorbance. inhibition, % at 4.8 µM. 1.2% of 360,000 active. AID 588335; in the data active = inhibition above about 30%;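 also: 0% = DMSO wells and 100% = wells lacking the enzyme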
Mtb FBA inh = inhibits M. tuberculosis FBA enzyme; P9WQA3; purified M. tuberculosis FBA, fluorescence read-out; inhibition, % at 1 µM; 2.3% of 360,000 active; AID 588726; in the data active = inhibition above about 27%;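 also: 0% = vehicle and 100% = reference inhibitor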
Anthrax LF prot = anthrax lethal factor protease inhibition; multiplex microsphere protease cleavage assay, LF; inhibition, % at 10 µM; 0.12% of 360,000 active; also: plate controls were buffer without enzyme for full effect and enzyme alone for no effect
BoNT-A LC inh2 = BoNT A light chain protease inhibition; multiplex microsphere protease substrate cleavage, flow cytometry; inhibition, % at 10 µM; 0.17% of 360,000 active; also: plate controls were buffer without enzyme for full effect and enzyme alone for no effect
BoNT-F LC inh = blocks Botulinum neurotoxin F light chain protease | Multiplex microsphere protease cleavage assay, flow cytometry | inhibition, % at 10 µM | 0.22% of 360,000 active; in the data active = inhibition above about 35%, passing the limit was not always enough; inconclusive = no clear call, values can overlap the other calls; also: plate controls were buffer without enzyme for full effect and enzyme alone for no effect
Bead autofluor = flagged as autofluorescent in microsphere protease counterscreen; fluorescence intensity (concentration not given with the values); compound autofluorescence counterscreen, microsphere flow cytometry; stronger effect = higher value; AID 624483; 3.1% of 360,000 active; in the data active = fluorescence intensity above about 16000; inconclusive = no clear call, values can overlap the other calls
* hit, by the source's call; ? = inconclusive; . = no result shown. Rule as the data show it, unless noted: active = inhibition above about 30%; inconclusive = no clear call, values can overlap the other calls; inactive = below that.

SMILES	GDH-TPI counter	Mtb FBA inh	Anthrax LF prot	BoNT-A LC inh2	BoNT-F LC inh	Bead autofluor
COc1ccccc1/C=C1\SC(=O)N(CC(=O)NCCCn2ccnc2)C1=O	2	3	-2	-2	2	6502
CCN(CC)C(=O)C1=C(C)NC(=S)NC1c1cn(-c2ccccc2)nc1-c1ccc(Cl)cc1 (configuration not stated)	11	-1	-1	0	-2	23563*
COc1cccc(NC(=O)c2oc3ccccc3c2NC(=O)c2ccc3c(c2)OCO3)c1	36*	2	-6	0	-12	8647
CNS(=O)(=O)/C=C/c1ccccc1	-13	4	-3	-1	0	7003
CCN(CC)C(=O)c1cc(-c2ccc(Br)cc2)on1	2	1	1	1	1	23321*
CCC1(C)OC(=O)NN(c2ccc(C)cc2)C1(C)O (configuration not stated)	-2	0	1	0	-7	2443
CN(C)CCCNS(=O)(=O)c1cc(Cl)c(Cl)cc1Cl	-7	2	5	?	?	3786
CC1CCN(CCCNC(=O)c2cc3sccc3n2C)CC1	-5	2	-2	3	2	20532*
CCc1nc2ccc(C(=O)NCCCN3CCCC3=O)cn2c1N(C)Cc1ccc(OC)cc1	6	-1	-1	0	-9	3919
COc1cccc(/C=N/Nc2ncnc(N)c2[N+](=O)[O-])c1OC	27	-4	2	5	8	21088*
COc1ccc(-c2cc(C)no2)cc1S(=O)(=O)Nc1ccccc1	-2	139*	2	1	2	5946
CC1(C(=O)Nc2ccccc2Br)CCN1C(=O)Cc1ccccc1Cl (configuration not stated)	-1	-3	7	0	12	3701
CCOC(=O)c1c(N)nn(C(C)=O)c1-c1ccccc1	-2	-3	-2	1	1	2420
COc1cc2c(cc1OC)C(=Cc1ccc(N(C)C)cc1)C=C2	16	-9	-5	-1	-7	3812
COc1ccc(CCNC(=S)NC(=O)c2ccccc2)cc1OC	1	0	0	-1	0	23568*
Cc1cc2cc(C=O)c(Cl)nc2cc1C	4	1	-3	-3	-7	17857*
O=CNCCCc1nc2ccccc2n1Cc1cccc2ccccc12	-3	-2	-16	?	2	20866*
COc1ccc(Nc2nc(N)nc(CN3CCOCC3)n2)cc1	11	-7	-2	0	1	2650
CC1C/C(=N/NC(=O)c2cccc(F)c2)c2ccc(O)cc2C1 (configuration not stated)	1	-3	0	0	-2	20922*
C[C@H](NC(=O)OC(C)(C)C)C(=O)N/N=C/c1cccc2nccnc12	13	8	2	1	?	?
CC(C)NC(=O)c1cc(-n2cnnc2)ccc1Cl	5	1	1	2	6	20045*
COC(=O)c1ccc(/C=N/Nc2nc3ccccc3[nH]2)cc1	14	1	-4	0	-2	4451
C=CCn1c(Cc2c[nH]c3ccccc23)nnc1SCC(=O)NCc1ccccc1	-5	-1	-3	-2	-3	23009*
CC(C(=O)NC1CCCCC1)N1CCN(S(=O)(=O)c2cccs2)CC1 (configuration not stated)	-4	-1	0	1	5	8482
O=C1NCCc2c1[nH]c1ccc([N+](=O)[O-])cc21	8	-1	-4	0	0	3921
SMILES	GDH-TPI counter	Mtb FBA inh	Anthrax LF prot	BoNT-A LC inh2	BoNT-F LC inh	Bead autofluor
O=C1CCN(Cc2ccc(O)cc2)CCN1CCO	34*	1	3	0	-12	4245
CCCNc1nc(Nc2ccc(C)cc2)nc(N2CCCC2)n1	4	0	0	0	1	16266*
CN(C)c1ccc(-c2sc(Nc3ccccc3)n[n+]2-c2ccc(F)cc2)cc1	21	4	26	8	10	10058
COc1ccc(-n2c(SCC(=O)Nc3nccs3)nc3sc4c(c3c2=O)CCN(C)C4)cc1	32*	3	10	12	-10	4038
Cc1nnc(C)n1/N=C/c1ccc(-c2ccccc2Cl)o1	46*	1	1	2	0	5576
O=C(/C=C/C=C/c1ccccc1)CC1(O)C(=O)N(CCc2ccccc2)c2ccccc21 (configuration not stated)	17	-1	-1	0	1	2379
Cc1ccc(C2=NN=C(NC(=O)CSc3nncn3C)SC2)cc1	-2	1	0	-1	2	4642
CCOC(=O)c1cc(-c2ccc(F)cc2)n(CC(=O)NCc2cccnc2)c1C	2	1	1	0	-1	2554
O=C(C1CC(=O)N(C2CCCCCCC2)C1)N1CCC2(CC1)OCCO2 (configuration not stated)	-8	-1	0	-8	-10	22759*
Cc1ccc(NS(=O)(=O)c2cc(NC(=O)c3ccc4c(c3)NC(=O)CS4)ccc2C)c(C)c1	-2	-1	0	0	-2	2638
Cn1cc(CC(=O)NCCCN2CCOCC2)c2ccccc21	15	0	2	0	-2	2034
COc1cc(Br)cc(CN2CCN(C/C=C/c3ccccc3)CC2)c1O	0	-1	-6	-2	-12	11697
O=[N+]([O-])c1ccccc1S(=O)(=O)N/C(=N/S(=O)(=O)c1ccccc1)c1ccccc1	17	0	-6	0	0	3044
